Compounds without any hit were thinned out: in the full panel of roughly 83,000, 20% have a hit.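 Assay: single dose, 48 h. Readout: percent growth (0 = no net growth; negative = cell death). Active: <10.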 Values without a mark were called inactive. Activity calls are given as the source filed them.
Key:
Assay in all cases: NCI-60 one-dose screen, 48 h (100 = growth as untreated, 0 = no growth, -100 = all killed)
Conditions in all cases: 10 µM unless noted
SK-MEL-2 melanoma = test system: SK-MEL-2 melanoma
EKVX NSCLC = test system: EKVX NSCLC
SN12C renal = test system: SN12C renal
UO-31 renal = test system: UO-31 renal
TK-10 renal = test system: TK-10 renal
ACHN renal = test system: ACHN renal
CAKI-1 renal = test system: CAKI-1 renal
A498 renal = test system: A498 renal
CCRF-CEM leukemia = test system: CCRF-CEM leukemia
MOLT-4 leukemia = test system: MOLT-4 leukemia

Row | Structure (SMILES) | growth (SK-MEL-2 melanoma) | growth (EKVX NSCLC) [%] | growth (SN12C renal) [%] | growth (UO-31 renal) | growth (TK-10 renal) | growth (ACHN renal) | growth (CAKI-1 renal) | growth (A498 renal) | growth (CCRF-CEM leukemia) | growth (MOLT-4 leukemia)
1 | Cn1c(=O)c2c(ncn2CCC(=O)Nc2ccc(F)cc2)n(C)c1=O | 104% | 101 | 105 | 90% | 95% | 110% | 92.9% | 103% | 97.5% | 101%
2 | CC1(C)CC[C@]2(C(=O)Nc3ccccn3)CC[C@]3(C)C(=CC[C@@H]4[C@@]5(C)C/C(=C/c6ccncc6)C(=O)C(C)(C)[C@@H]5CC[C@]43C)[C@@H]2C1 | 63.3% | 39.3 | 34.4 | 36.9% | 77.4% | -11.9% (active) | 40.4% | -17.2% (active) | 25.4% | 11.6%
3 | CC(CNc1nc(Nc2ccc(Cl)c(Cl)c2)nc(C(Cl)(Cl)Cl)n1)N(C)C (stereo not given) | -92.1% (active) | 18.5 | 16.2 | -3.58% (active) | -61.7% (active) | 6.79% (active) | -19.1% (active) | 22.8% | -3.41% (active) | -49.4% (active)
4 | COc1ccc(C2NC(=O)Nc3ccccc32)c(OC)c1 (stereo not given) | 102% | 97 | 95.3 | 78.3% | 95.5% | 99.4% | 93% | 105% | 101% | 95.5%
5 | COc1cc(-c2cc3ncccc3c3[nH]c(=O)c4cccnc4c23)cc(OC)c1OC | 44.6% | 33.2 | 42.7 | 36.2% | 52.2% | 46.7% | 28.4% | -18.1% (active) | 13.1% | 31.6%
6 | C=C(C)[C@@H]1CC[C@]2(c3nnc(-c4ccncc4)o3)CC[C@]3(C)[C@H](CC[C@@H]4[C@@]5(C)CCC(=O)NC(C)(C)[C@@H]5CC[C@]43C)[C@@H]12 | 111% | 95.1 | 91.8 | 76.6% | 143% | 98.7% | 51.1% | 99.3% | 95% | 85.6%
7 | COc1ccc(C2CC(=O)c3c(nc4ccc(Cl)cc4c3N)C2)cc1 (stereo not given) | 118% | 97.6 | 101 | 92.2% | 80.6% | 105% | 88.5% | 100% | 91.6% | 95.1%
8 | Nc1c2c(nc3ccc(Br)cc13)CC(c1ccccc1)CC2=O (stereo not given) | 59.2% | 27.2 | 51.3 | 53.1% | 85.7% | 57.7% | 47.2% | 1.16% (active) | 19.7% | 29.3%
9 | N=C(N)c1ccc(S(N)(=O)=O)cc1 | 99.9% | 96.2 | 94.5 | 72.6% | 96.6% | 108% | 92.5% | 92% | 107% | 102%
10 | CC(=O)NC1=C(C#N)C(c2ccccc2Cl)c2c(ccc3ccccc23)O1 (stereo not given) | 59.2% | 63.5 | 70.8 | 49.8% | 141% | 65% | 37.2% | 56.2% | 60.8% | 50.2%
11 | Cc1csc(-c2ccc3c(c2)COC3(CCCN(C)C)c2ccc(F)cc2)c1 (stereo not given) | 25.8% | 72.2 | 62.7 | 44.7% | 55% | 63.6% | 27.7% | 86.2% | 11.3% | -17.4% (active)
12 | COc1cccc(-c2nn(-c3ccccc3)cc2-c2ccnc(NCCCNS(=O)(=O)c3ccc(C(F)(F)F)cc3)c2)c1 | 19.3% | 46.5 | 23 | 11.3% | 42.1% | 22.4% | 27.2% | 20.3% | 16.8% | -0.667% (active)
13 | C[C@H]1[C@H]2C3=CC[C@@H]4[C@@]5(C)C/C(=C/c6ccco6)C(=O)C(C)(C)[C@@H]5CC[C@@]4(C)[C@]3(C)CC[C@@]2(C(=O)N2CCOCC2)CC[C@@H]1C | 106% | 88.4 | 73.8 | 49% | 99.6% | 53.7% | 42.5% | 94% | 14.2% | 6.22% (active)

— PubChem BioAssay (NCI)
